What was measured:
Assay in all cases: DAPPL (digital affinity profiling via proximity ligation, sequencing); 10 mM Tris-HCl pH 7.5, 50 mM NaCl, 1 mM DTT, 4% glycerol, room temperature, 30 min; GST-TFs on glutathione beads, 16-mer random dsDNA library, 0.1% formaldehyde crosslink after washing; high values mean tight binding
FEV = target: T1, FEV (Homo sapiens, UniProt Q99581 1-238); conditions: protein: recombinant; tags: N-terminal GST; dsDNA, one strand shown
T1 sequence: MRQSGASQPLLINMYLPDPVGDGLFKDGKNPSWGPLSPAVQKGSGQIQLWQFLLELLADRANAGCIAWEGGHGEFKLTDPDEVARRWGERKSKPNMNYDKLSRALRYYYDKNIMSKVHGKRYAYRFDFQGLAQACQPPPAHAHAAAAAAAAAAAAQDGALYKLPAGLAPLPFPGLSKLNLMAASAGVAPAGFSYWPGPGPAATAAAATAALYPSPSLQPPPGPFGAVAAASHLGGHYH
In short: (§1)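 Binding signal is each hexamer's read frequency for a factor divided by its frequency in the tag-only sample. The factors were GST-fused human transcription factors from yeast, captured on glutathione beads, DNA-barcoded and pooled with that sample. Pools were incubated with 200 nmole of a random double-stranded 16-mer DNA library in Tris/NaCl/DTT/glycerol buffer at room temperature for 30 min, then washed, crosslinked with 0.1% formaldehyde, proximity-ligated with BsaI/T4 ligase (1 h, 37 °C), PCR-amplified and sequenced on an Illumina NextSeq500.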

ETV5 = ETV5 (Homo sapiens, UniProt P41161 1-510); conditions: protein: recombinant; tags: N-terminal GST; dsDNA, one strand shown
Sequence of ETV5 (P41161 whole entry): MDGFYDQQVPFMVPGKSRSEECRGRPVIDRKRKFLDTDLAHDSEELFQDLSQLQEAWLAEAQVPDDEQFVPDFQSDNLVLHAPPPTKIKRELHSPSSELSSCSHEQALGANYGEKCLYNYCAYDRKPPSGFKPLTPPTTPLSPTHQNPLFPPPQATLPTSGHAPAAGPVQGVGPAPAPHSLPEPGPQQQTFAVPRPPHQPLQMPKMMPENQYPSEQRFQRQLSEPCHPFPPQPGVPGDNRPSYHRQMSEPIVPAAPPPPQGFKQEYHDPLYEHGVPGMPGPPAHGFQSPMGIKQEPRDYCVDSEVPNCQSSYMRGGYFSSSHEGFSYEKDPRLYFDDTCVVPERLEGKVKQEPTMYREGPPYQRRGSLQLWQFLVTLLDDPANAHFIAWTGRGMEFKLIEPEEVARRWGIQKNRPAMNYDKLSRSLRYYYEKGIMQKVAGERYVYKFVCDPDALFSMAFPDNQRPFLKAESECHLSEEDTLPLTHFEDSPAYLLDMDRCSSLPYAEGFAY
In short: as §1

HSF1 = HSF1 (Homo sapiens, UniProt Q00613 1-529); conditions: protein: recombinant; tags: N-terminal GST; chain copies: 3; dsDNA, one strand shown
Sequence of HSF1 (Q00613 whole entry): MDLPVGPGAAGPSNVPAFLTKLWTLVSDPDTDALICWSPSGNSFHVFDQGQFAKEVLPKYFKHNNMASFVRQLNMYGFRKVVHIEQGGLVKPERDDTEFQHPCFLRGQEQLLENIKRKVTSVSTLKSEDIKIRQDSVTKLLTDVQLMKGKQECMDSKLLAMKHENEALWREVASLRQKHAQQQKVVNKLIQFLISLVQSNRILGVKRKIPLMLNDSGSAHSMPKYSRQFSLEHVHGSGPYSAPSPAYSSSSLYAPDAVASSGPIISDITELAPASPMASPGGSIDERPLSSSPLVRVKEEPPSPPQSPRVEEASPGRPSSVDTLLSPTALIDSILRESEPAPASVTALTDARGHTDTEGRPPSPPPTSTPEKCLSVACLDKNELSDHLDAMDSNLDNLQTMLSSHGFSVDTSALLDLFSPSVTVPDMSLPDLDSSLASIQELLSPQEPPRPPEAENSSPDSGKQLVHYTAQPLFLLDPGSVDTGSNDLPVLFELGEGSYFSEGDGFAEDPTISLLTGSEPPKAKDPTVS
In short: as §1

SPIC = target: T2, SPIC (Homo sapiens, UniProt Q8N5J4 1-248); conditions: protein: recombinant; tags: N-terminal GST; dsDNA, one strand shown
T2 sequence: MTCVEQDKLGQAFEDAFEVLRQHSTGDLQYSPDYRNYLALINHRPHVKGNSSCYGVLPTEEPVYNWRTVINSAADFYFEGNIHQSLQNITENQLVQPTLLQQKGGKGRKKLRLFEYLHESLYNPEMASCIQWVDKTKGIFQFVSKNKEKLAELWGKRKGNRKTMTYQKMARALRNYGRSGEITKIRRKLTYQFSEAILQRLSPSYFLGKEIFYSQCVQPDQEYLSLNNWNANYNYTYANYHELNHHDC
In short: as §1

ELF4 = ELF4 (Homo sapiens, UniProt Q99607 1-663); conditions: protein: recombinant; tags: N-terminal GST; dsDNA, one strand shown
Sequence of ELF4 (Q99607 whole entry): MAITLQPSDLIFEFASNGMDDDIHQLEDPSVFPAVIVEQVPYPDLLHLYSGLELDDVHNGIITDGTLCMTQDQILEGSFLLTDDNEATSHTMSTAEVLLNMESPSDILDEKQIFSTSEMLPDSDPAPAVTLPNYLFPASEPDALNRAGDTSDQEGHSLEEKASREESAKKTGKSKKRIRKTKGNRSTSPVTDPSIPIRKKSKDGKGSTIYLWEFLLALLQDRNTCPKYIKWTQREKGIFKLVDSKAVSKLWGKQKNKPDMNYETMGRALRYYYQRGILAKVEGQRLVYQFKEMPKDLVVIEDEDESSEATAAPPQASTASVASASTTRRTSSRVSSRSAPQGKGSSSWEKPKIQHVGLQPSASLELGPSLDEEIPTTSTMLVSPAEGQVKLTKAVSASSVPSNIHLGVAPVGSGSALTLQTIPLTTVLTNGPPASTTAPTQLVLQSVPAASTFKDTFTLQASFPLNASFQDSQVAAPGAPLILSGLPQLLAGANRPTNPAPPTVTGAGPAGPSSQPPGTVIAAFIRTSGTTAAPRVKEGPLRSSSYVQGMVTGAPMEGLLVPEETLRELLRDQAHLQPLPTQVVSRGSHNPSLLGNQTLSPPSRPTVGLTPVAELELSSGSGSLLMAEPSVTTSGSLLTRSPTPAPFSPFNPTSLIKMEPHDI
In short: as §1

ELK4 = target: T3, ELK4 (Homo sapiens, UniProt P28324-2 1-405); conditions: protein: recombinant; tags: N-terminal GST; dsDNA, one strand shown
T3 sequence: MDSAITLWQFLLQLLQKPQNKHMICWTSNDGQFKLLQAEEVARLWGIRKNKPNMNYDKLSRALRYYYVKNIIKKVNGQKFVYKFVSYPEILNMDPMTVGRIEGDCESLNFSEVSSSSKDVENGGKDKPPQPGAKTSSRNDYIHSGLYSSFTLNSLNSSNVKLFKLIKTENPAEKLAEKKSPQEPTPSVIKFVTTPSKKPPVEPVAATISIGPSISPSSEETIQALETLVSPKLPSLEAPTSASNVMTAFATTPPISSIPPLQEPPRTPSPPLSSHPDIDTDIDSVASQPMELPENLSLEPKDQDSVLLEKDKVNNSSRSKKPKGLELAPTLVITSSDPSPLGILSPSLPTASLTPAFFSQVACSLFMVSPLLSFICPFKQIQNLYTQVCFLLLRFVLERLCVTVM
In short: as §1

ETV2 = target: T4, ETV2 (Homo sapiens, UniProt O00321 1-342); conditions: protein: recombinant; tags: N-terminal GST; dsDNA, one strand shown
T4 sequence: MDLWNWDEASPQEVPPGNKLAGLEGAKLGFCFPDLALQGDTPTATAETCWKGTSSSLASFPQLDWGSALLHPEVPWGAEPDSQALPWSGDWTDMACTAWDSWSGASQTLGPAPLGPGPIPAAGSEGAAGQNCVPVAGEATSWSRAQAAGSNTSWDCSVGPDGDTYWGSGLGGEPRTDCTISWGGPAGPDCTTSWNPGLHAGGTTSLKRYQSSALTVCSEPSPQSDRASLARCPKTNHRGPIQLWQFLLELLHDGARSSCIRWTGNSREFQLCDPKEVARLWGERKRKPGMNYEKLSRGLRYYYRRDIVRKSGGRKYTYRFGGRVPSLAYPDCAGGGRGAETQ
In short: as §1

ELF3 = target: T5, ELF3 (Homo sapiens, UniProt P78545 1-371); conditions: protein: recombinant; tags: N-terminal GST; dsDNA, one strand shown
T5 sequence: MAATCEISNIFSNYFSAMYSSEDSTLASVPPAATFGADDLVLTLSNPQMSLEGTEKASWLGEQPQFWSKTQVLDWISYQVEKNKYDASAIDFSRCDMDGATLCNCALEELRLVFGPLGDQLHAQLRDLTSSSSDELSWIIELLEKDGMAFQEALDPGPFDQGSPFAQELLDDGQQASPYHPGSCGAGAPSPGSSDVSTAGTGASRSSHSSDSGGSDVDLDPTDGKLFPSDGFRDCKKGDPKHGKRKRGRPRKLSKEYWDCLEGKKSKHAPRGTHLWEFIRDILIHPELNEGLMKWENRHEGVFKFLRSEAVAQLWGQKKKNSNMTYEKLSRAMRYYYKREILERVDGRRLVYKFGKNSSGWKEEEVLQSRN
In short: as §1

CRX = CRX (Homo sapiens, UniProt O43186 1-299); conditions: protein: recombinant; tags: N-terminal GST; dsDNA, one strand shown
Sequence of CRX (O43186 whole entry): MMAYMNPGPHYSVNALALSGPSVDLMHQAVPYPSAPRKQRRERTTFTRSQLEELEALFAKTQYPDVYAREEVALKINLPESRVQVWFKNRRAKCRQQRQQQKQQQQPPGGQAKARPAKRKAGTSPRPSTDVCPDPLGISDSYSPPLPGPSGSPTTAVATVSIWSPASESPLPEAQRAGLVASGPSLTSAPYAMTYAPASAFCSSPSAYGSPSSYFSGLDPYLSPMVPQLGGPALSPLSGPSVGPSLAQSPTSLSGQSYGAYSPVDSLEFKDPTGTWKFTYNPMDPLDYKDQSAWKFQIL
In short: as §1

ETV1 = ETV1 (Homo sapiens, UniProt P50549 1-477); conditions: protein: recombinant; tags: N-terminal GST; dsDNA, one strand shown
Sequence of ETV1 (P50549 whole entry): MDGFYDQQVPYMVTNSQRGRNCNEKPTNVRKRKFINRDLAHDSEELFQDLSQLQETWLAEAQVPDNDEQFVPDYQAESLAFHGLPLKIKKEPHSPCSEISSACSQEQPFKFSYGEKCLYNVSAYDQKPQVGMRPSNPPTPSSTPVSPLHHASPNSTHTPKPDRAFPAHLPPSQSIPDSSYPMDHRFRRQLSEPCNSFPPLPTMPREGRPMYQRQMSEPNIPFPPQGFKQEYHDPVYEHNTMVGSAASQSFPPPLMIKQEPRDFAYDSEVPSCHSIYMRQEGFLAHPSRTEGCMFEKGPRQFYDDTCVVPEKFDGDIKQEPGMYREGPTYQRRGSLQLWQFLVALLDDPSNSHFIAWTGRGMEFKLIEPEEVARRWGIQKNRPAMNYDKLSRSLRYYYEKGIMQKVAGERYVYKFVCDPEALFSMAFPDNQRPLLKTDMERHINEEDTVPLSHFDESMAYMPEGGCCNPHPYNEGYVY
In short: as §1

ERF = target: T6, ERF (Homo sapiens, UniProt P50548 1-548); conditions: protein: recombinant; tags: N-terminal GST; dsDNA, one strand shown
T6 sequence: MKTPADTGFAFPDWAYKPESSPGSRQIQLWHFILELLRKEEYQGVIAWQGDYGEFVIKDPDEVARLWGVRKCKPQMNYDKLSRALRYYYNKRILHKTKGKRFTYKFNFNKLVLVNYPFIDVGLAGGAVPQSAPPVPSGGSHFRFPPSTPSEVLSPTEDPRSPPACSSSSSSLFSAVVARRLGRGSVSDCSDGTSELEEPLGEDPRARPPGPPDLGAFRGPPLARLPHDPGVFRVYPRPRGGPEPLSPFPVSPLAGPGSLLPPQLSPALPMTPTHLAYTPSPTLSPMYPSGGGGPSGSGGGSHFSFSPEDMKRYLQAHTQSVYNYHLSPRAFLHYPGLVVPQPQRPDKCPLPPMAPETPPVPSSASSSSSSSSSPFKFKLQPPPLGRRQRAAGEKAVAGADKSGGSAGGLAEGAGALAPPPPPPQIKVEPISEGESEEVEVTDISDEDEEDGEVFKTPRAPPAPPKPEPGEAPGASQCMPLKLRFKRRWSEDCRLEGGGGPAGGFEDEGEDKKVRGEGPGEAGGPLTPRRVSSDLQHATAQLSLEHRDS
In short: as §1

ETV3L = target: T7, ETV3L (Homo sapiens, UniProt Q6ZN32 1-361); conditions: protein: recombinant; tags: N-terminal GST; dsDNA, one strand shown
T7 sequence: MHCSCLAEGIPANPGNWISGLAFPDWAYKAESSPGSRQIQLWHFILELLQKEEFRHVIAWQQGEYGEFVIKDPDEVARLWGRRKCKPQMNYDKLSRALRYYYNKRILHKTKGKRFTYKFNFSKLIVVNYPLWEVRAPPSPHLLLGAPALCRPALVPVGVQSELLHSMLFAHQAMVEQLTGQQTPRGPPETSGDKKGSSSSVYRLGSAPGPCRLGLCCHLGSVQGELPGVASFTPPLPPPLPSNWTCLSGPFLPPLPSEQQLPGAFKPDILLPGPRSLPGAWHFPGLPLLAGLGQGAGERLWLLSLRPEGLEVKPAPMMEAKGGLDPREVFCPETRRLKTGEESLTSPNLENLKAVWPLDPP
In short: as §1

ETS2 = target: T8, ETS2 (Homo sapiens, UniProt P15036 1-469); conditions: protein: recombinant; tags: N-terminal GST; dsDNA, one strand shown
T8 sequence: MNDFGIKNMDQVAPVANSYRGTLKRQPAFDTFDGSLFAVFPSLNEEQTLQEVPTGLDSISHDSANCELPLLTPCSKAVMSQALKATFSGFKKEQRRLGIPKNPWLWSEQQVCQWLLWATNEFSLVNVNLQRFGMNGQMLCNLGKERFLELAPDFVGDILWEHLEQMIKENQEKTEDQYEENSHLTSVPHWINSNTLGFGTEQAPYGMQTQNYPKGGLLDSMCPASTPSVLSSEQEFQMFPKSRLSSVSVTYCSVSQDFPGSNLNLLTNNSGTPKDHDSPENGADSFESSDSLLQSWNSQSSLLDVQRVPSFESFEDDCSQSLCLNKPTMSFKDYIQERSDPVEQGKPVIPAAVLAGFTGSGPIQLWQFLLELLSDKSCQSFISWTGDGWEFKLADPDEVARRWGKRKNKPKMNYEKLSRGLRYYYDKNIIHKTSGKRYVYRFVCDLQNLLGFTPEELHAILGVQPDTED
In short: as §1

SPDEF = target: T9, SPDEF (Homo sapiens, UniProt O95238 1-335); conditions: protein: recombinant; tags: N-terminal GST; dsDNA, one strand shown
T9 sequence: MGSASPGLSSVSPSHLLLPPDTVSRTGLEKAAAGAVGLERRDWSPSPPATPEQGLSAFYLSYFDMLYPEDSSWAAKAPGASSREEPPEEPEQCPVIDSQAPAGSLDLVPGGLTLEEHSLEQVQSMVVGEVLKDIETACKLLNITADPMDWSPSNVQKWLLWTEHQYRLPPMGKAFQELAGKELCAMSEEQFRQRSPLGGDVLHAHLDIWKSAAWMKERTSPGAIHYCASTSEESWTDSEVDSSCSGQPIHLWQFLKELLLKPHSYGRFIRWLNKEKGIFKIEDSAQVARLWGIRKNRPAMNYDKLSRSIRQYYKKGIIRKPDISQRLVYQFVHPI
In short: as §1

ETV7 = target: T10, ETV7 (Homo sapiens, UniProt Q9Y603 1-341); conditions: protein: recombinant; tags: N-terminal GST; dsDNA, one strand shown
T10 sequence: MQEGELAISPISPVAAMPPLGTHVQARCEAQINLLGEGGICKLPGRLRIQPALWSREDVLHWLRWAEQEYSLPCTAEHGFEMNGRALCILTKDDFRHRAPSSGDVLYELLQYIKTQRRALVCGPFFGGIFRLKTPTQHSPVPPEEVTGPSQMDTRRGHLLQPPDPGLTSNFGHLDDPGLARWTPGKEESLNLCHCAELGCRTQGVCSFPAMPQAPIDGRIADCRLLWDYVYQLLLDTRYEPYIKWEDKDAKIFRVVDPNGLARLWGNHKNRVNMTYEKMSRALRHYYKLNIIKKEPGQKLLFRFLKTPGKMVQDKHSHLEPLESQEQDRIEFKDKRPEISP
In short: as §1

ELF5 = target: T11, ELF5 (Homo sapiens, UniProt Q9UKW6-2 1-255); conditions: protein: recombinant; tags: N-terminal GST; dsDNA, one strand shown
T11 sequence: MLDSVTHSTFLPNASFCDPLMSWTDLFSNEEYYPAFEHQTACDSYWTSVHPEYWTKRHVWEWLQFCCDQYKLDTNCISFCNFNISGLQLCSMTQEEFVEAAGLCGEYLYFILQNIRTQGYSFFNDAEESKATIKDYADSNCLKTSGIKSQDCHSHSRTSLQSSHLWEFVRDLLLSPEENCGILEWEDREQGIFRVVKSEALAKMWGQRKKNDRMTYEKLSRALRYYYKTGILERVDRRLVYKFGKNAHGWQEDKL
In short: as §1

ETV3 = target: T12, ETV3 (Homo sapiens, UniProt P41162-2 1-143); conditions: protein: recombinant; tags: N-terminal GST; dsDNA, one strand shown
T12 sequence: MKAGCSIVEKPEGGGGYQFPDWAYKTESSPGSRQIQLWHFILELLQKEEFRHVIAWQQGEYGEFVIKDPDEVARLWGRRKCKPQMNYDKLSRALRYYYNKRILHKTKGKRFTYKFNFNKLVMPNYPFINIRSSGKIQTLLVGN
In short: as §1

ETV6 = ETV6 (Homo sapiens, UniProt P41212 1-452); conditions: protein: recombinant; tags: N-terminal GST; dsDNA, one strand shown
Sequence of ETV6 (P41212 whole entry): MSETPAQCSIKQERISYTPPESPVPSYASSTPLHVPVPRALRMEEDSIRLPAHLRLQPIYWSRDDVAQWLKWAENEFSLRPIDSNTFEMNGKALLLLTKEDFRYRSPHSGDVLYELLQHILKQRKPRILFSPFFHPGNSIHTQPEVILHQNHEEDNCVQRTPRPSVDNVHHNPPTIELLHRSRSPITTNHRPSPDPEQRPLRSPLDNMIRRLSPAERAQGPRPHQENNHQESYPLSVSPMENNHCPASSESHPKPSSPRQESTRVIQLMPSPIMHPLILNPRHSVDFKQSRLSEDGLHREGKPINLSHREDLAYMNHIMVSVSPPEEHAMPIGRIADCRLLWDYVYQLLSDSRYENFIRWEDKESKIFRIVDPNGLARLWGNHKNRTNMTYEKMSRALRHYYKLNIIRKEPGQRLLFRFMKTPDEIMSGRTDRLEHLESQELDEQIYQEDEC
In short: as §1

Sequence	binding signal (FEV)	binding signal (ETV5)	binding signal (HSF1)	binding signal (SPIC)	binding signal (ELF4)	binding signal (ELK4)	binding signal (ETV2)	binding signal (ELF3)	binding signal (CRX)	binding signal (ETV1)	binding signal (ERF)	binding signal (ETV3L)	binding signal (ETS2)	binding signal (SPDEF)	binding signal (ETV7)	binding signal (ELF5)	binding signal (ETV3)	binding signal (ETV6)
TACAGA	1.13 fold enrichment (6-mer frequency, TF over GST control)	1.12 fold enrichment (6-mer frequency, TF over GST control)	1.28 fold enrichment (6-mer frequency, TF over GST control)	1.25 fold enrichment (6-mer frequency, TF over GST control)	1.13 fold enrichment (6-mer frequency, TF over GST control)	1.1 fold enrichment (6-mer frequency, TF over GST control)	1.25 fold enrichment (6-mer frequency, TF over GST control)	1.11 fold enrichment (6-mer frequency, TF over GST control)	1.25 fold enrichment (6-mer frequency, TF over GST control)	1.16 fold enrichment (6-mer frequency, TF over GST control)	1.13 fold enrichment (6-mer frequency, TF over GST control)	1.04 fold enrichment (6-mer frequency, TF over GST control)	1.14 fold enrichment (6-mer frequency, TF over GST control)	1.16 fold enrichment (6-mer frequency, TF over GST control)	1.18 fold enrichment (6-mer frequency, TF over GST control)	1.11 fold enrichment (6-mer frequency, TF over GST control)	1.1 fold enrichment (6-mer frequency, TF over GST control)	1.1 fold enrichment (6-mer frequency, TF over GST control)
GATTAC	1.05 fold enrichment (6-mer frequency, TF over GST control)	1.06 fold enrichment (6-mer frequency, TF over GST control)	2.08 fold enrichment (6-mer frequency, TF over GST control)	1.13 fold enrichment (6-mer frequency, TF over GST control)	1.08 fold enrichment (6-mer frequency, TF over GST control)	1.23 fold enrichment (6-mer frequency, TF over GST control)	1.1 fold enrichment (6-mer frequency, TF over GST control)	1.04 fold enrichment (6-mer frequency, TF over GST control)	3.27 fold enrichment (6-mer frequency, TF over GST control)	1.1 fold enrichment (6-mer frequency, TF over GST control)	1.13 fold enrichment (6-mer frequency, TF over GST control)	1.07 fold enrichment (6-mer frequency, TF over GST control)	1.1 fold enrichment (6-mer frequency, TF over GST control)	1.13 fold enrichment (6-mer frequency, TF over GST control)	1.08 fold enrichment (6-mer frequency, TF over GST control)	1.11 fold enrichment (6-mer frequency, TF over GST control)	1.07 fold enrichment (6-mer frequency, TF over GST control)	1.13 fold enrichment (6-mer frequency, TF over GST control)

— publication PMC7862700, “An all-to-all approach to the identification of sequence-specific readers for epigenetic DNA modifications on cytosine”
